Several values for one entry are separate records, joined by “and”; a condition that tells them apart may be missing. Identical values can stand only once. Among all 300,000 compounds or so, about 3,300 (1.1%) were called active. Not shown: some 6% with an inconclusive outcome. The sample as a whole holds a higher share of actives than the screen did. A number with no mark means an inactive call.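 How the source made its calls: active means more than half of the replicate wells show a fall in the fluorescence ratio signal beyond about 16% (limit read from the data, passing the limit was not always enough); inconclusive means exactly half of the replicate wells pass the set limit; inactive means fewer than half of replicates pass the limit.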

For the assay, the system named is Ran GTPase (GTP-bound) - importin-beta complex. The experiment in a line: inhibitors of RanGTP-importin-beta interaction, primary screen, biochemical, FRET, CFP-Ran, YFP-importin-beta, homogeneous (AID 2216).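 Further: 0% = DMSO wells and 100% = Ran loaded with GDP instead of GTP.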 The conditions noted are these: cell-free CFP-Ran/YFP-importin-beta FRET ratio; stronger effect = higher value; concentration not given here.
As for `COC(=O)c1ccc(S(=O)(=O)NCc2ccccc2)n1C`, the inhibition was -3.7%.
`NC(=O)c1cc2ccccc2o/c1=N/NC(=O)c1cccc(F)c1`: the inhibition is -7.02%.
For the compound `N#C/C(=C/c1ccc(N2CCOCC2)o1)C(=O)N1CCOCC1`, the inhibition was 39.5% (active).
The figure for `Cc1ccc(NC(=O)CN2CCc3ccccc3C2)cc1C` is 6.66%; for `Cc1cccn2c(=O)c3cc(C#N)c(=O)n(CCCN4CCOCC4)c3nc12` it is 117% (active); for `CC(=O)c1cc(C#N)c(SCC(=O)C(C)(C)C)nc1C` it is -3.56%.
Consider `COc1ccc(NC(=O)CCC(=O)N2CCN(S(=O)(=O)c3ccc(C)cc3)CC2)c(OC)c1`, for which the inhibition is 2.41%.
`CCOC(=O)c1cc2c(=O)n3ccccc3nc2n(CC(C)C)c1=NC(=O)c1c(-c2c(F)cccc2Cl)noc1C`: the inhibition was 94.5% (active).
For `COC(=O)c1ccc(C(=O)OC)c(NC(=S)N2CCN(c3ccc(F)cc3)CC2)c1`, the inhibition is 6.98%.
The same measure for `Cc1cccc(NC(=O)c2ccc(S(=O)(=O)N(C)CC3CCCO3)cc2)c1C` (centres undefined): -0.172%; for `CNC(C)C#Cc1ccc2sc3cc(OC)c(OC)cc3c(=O)c2c1` (centres undefined): 38.7% (active); for `Cc1cc(C)c2nc(N3CCCC3)c(C#N)cc2c1`: 2.23%.
Take `CCc1noc(C)c1C(=O)NNC(=O)c1ccc(F)cc1`: the inhibition is 3.18%.
For `CCN1CC=C2C(C#N)=C(N)C(C#N)(C#N)[C@H](c3ccoc3)[C@H]2C1`, the inhibition was 47.8% (active).
The figure for `Cc1ccccc1-c1nc(C#N)c(NCc2ccco2)o1` is -0.838%; for `Cc1nc2ccccc2c(=O)n1-c1ccc(NS(=O)(=O)c2ccc(F)cc2F)cc1` it is 0.359%; for `O=C(NNC(=O)c1cc(-c2ccccc2Cl)nc2ccccc12)c1csc(N2CCOCC2)n1` it is 1.15%.
On to `Cc1ccc(C(=O)NNC(=O)c2ccncc2)cc1S(=O)(=O)N1CCCCC1`, for which the inhibition is -4.29%.
For `CCCc1cc(=O)oc2c(C)c(OCC(=O)N3CCC(C(=O)O)CC3)ccc12`, the inhibition is 0.461%.
As to `CCC1=C(C(=O)OC)C(c2cc(OC)ccc2OC)C(C#N)=C(N)O1` (centres undefined), the inhibition is -4.33%.
On to `NC1=NC(c2ccc([N+](=O)[O-])cc2)N(c2ccc(F)cc2)C(N)=N1` (centres undefined), for which the inhibition is 1.29%.
As for `COc1ccc(C)cc1NC(=O)CSc1nc(SC)ns1`, the inhibition was 2.19%.
The same measure for `COc1ccc(-c2cc3ccc(OCc4nn[nH]n4)cc3oc2=O)cc1`: -0.255%.
For `Nc1cccc2c1C(=O)N(Cc1nnc(-c3ccccc3Br)o1)C2=O`, the inhibition was 35.1% (active).
Consider `Oc1ccc(N=Cc2sc3ccccc3c2Cl)cc1`, for which the inhibition is 5.46%.
Turning to `C/C=C/c1ccc(OCC(=O)OCC(=O)Nc2c(C)nn(-c3ccccc3)c2C)c(OC)c1`, the inhibition was 1.88%.
Regarding `COC(=O)c1ccc(C(=O)OC)c(NC(=S)N2CCN(c3cc(Cl)ccc3C)CC2)c1`, the inhibition was 6.93%.
Take `COc1ccc2oc(=O)c(C(=O)N3CCCC3)cc2c1`: the inhibition was 0.715%.
As for `CCC1CCCCN1CCNS(=O)(=O)c1ccc2c(c1)CCN2C(C)=O` (centres undefined), the inhibition is -5.25%.
In the case of `Cc1cc(O)cc(O)c1C(=O)Cc1cnn(-c2ccccc2)c1`, the inhibition is 0.165%.
On to `CCOC(=O)c1cccc(NC(=O)c2ccc(F)cc2F)c1`, for which the inhibition was -2.82%.
The figure for `CC1=C(C(=O)Nc2ccccc2)C(c2ccco2)C(C#N)=C(SCC(N)=O)N1` (centres undefined) is -0.887%; for `CC12CCC(=O)N1C(C(=O)NCCN1C(=O)S/C(=C\c3ccccc3F)C1=O)CS2` (centres undefined) it is 6.01%; for `O=C(COC(=O)Cn1[nH]c(=O)c2ccccc2c1=O)Nc1c(Cl)cccc1C(F)(F)F` it is 0.554%.
For the compound `CCCNC(=O)c1onc(CSc2ccc(F)cc2)c1C(=O)NC(C)C`, the inhibition is -1.02%.
The same measure for `O=C(NCc1ccncc1)c1ccc(NS(=O)(=O)c2cccc([N+](=O)[O-])c2)cc1`: 3.31%; for `CCCC(=O)N1CCc2[nH]c3ccccc3c2C1`: 29% (active).
In the case of `CCOC(=O)c1cc2cc3ccccc3cc2oc1=O`, the inhibition is 3.3%.
The figure for `CCCNC(=O)c1ccc(N2CCC3(CC2)CC(c2cccc(Br)c2)=NO3)c(NC(=O)c2ccco2)c1` is -1.47%.
On to `Cc1ccccc1NC(=O)NNC(=O)OC(C)(C)C`, for which the inhibition is 3.65%.
In the case of `COc1ccccc1N(C)S(=O)(=O)c1ccc(Cl)c(C(=O)Nc2ccncc2)c1`, the inhibition was -1.81%.
`CN(CC(=O)NCc1cccnc1)S(=O)(=O)c1cc(Cl)ccc1Cl`: the inhibition is 4.66%.
With `CCN1C(=O)/C(=C2/Sc3ccccc3N2CCCS(=O)(=O)O)SC1=S`, the inhibition is 43.1% (active) and 55.8% (active).
Take `Cc1c(C(=O)Nc2cccc(Cl)c2)cn2c(nc3ccccc32)c1C#N`: the inhibition was 10.5%.
`COc1ccccc1C(=O)Nc1ccccc1C(=O)Nc1ccccc1`: the inhibition was 3.3%.
Turning to `COc1ccc(C2CC(c3cccs3)=NN2c2ccccc2)cc1` (centres undefined), the inhibition was 2.04%.
For the compound `O=C(c1ccc(F)c(S(=O)(=O)N2CCOCC2)c1)N(CCc1ccccc1)Cc1ccccc1`, the inhibition was 7.49%.
On to `COc1ccc(Cc2nnc(NC(=O)c3cc(OC)c(OC)c(OC)c3)s2)cc1OC`, for which the inhibition was 3.23%.
Consider `O=C(Nc1nc2c(F)cc(F)cc2s1)C1COc2ccccc2O1` (centres undefined), for which the inhibition was -1.75%.
For `CCC1(c2ccccc2)NC(=O)N(CC(=O)c2ccc3c(c2)OCO3)C1=O` (centres undefined), the inhibition was 1.92%.
`COc1ccc(NC(=O)CN(C)C(=O)c2cccc(S(=O)(=O)N3CCN(c4ccccc4)CC3)c2)cc1`: the inhibition was 5.36%.
With `N=c1oc2ccccc2cc1C(=O)N/N=C/c1ccccc1`, the inhibition was 3.47%.
For the compound `O=C(CCC1CCCN(C(=O)c2ccc(F)c(F)c2)C1)N1CCN(c2ccccn2)CC1` (centres undefined), the inhibition is 2.85%.
For `Cc1ccc(OCC(=O)Oc2ccccc2[N+](=O)[O-])cc1`, the inhibition is 0.472%.
Turning to `Cc1ccc(S(=O)(=O)CCC(=O)OCC(=O)N(C)C2CCS(=O)(=O)C2)cc1` (centres undefined), the inhibition is -1.57%.
Turning to `Cc1ccc(NC(=O)COc2coc(CN3CCc4ccccc4C3)cc2=O)cc1Cl`, the inhibition was 1.39%.
The same measure for `COc1ccc(N2CCN(C(=O)/C(C#N)=C/c3ccccc3)CC2)cc1`: -3.23%; for `COc1ccc(-c2csc3ncnc(N4CCN(S(=O)(=O)c5cccc(F)c5)CC4)c23)cc1`: -3.81%.
Regarding `CCCc1cc(=O)oc2c(C)c(OC(C)C(=O)NCC(O)c3ccccc3)ccc12` (centres undefined), the inhibition was 1.81%.
For the compound `Oc1ccc(CN2CCN(c3ncccn3)CC2)cc1`, the inhibition is -6.09%.
Turning to `Cc1ccc(NC(=S)NCCN2CCOCC2)cc1`, the inhibition was 18% (active).
Turning to `COC(=O)c1cc(OC)c(OC)cc1NC(=O)CSc1ccc(C)cc1`, the inhibition was -0.733%.
On to `CC1(C)CC(=O)NC=C(c2ccccc2)C1`, for which the inhibition was 25.4% (active).
`C/C(=N\NC(=O)CC(C)C)c1c(C(F)(F)F)[nH]n(-c2nc3ccccc3s2)c1=O`: the inhibition was 4.64%.
In the case of `CCc1cccc(NC(=O)COC(=O)C2CCN(c3ccc(C(F)(F)F)cn3)CC2)c1`, the inhibition was -2.11%.
The same measure for `COCc1cc(=O)n2[nH]c(C)c(-c3ccccc3)c2n1`: 1.2%; for `CC1CN(c2cc(=O)n(-c3cccc(Br)c3)c(=O)[nH]2)CC(C)O1` (centres undefined): 39.6% (active); for `CC(C)Oc1ccc(S(=O)(=O)N2CCOCC2)cc1NC(=O)C1CSC2(C)CCC(=O)N12` (centres undefined): -2.87%.
With `CCCCN(CCCC)CC(O)Cn1c2ccccc2c(=O)c2ccccc21` (centres undefined), the inhibition was 114% (active).
As to `CCN1C(=O)/C(=c2\s/c(=C3\Sc4ccccc4N3C)c(=O)n2C)N(C)C1=S`, the inhibition is 1.12%.
As for `CCOC(=O)c1ccc(NC(=O)c2c(NCc3ccccc3)[nH]c(=O)[nH]c2=O)cc1`, the inhibition was -5.92%.
With `CCN1CCc2nc(NC(=O)c3cc(F)c(F)cc3Cl)sc2C1`, the inhibition was 19.6% (active).
For `COc1ccc(NC(=O)C2COc3ccccc3O2)cc1` (centres undefined), the inhibition is 3.21%.
Consider `COc1cc(SC)ccc1C(=O)Nc1cc(C)ccn1`, for which the inhibition is -5.84%.
Turning to `Cc1cc(C)c(S(=O)(=O)NCC(c2ccc3c(c2)OCO3)N2CCOCC2)c(C)c1` (centres undefined), the inhibition is 2.24%.
For `O=C(COC(=O)c1ccc([N+](=O)[O-])cc1Cl)NC(=O)c1ccccc1`, the inhibition was -13.9%.
The same measure for `COc1ccc(C2CC(c3cccs3)=NN2c2nc(C)c(C(C)=O)s2)cc1OC` (centres undefined): 89.5% (active).
Turning to `Cc1cccc(NC(=O)c2cccc(S(=O)(=O)N3CCCC3)c2)n1`, the inhibition was 1.93%.
The figure for `CCOC(=O)/C(C#N)=C/c1ccc(N2CCCCC2)cc1` is 91% (active); for `COc1ccc(CCn2c(=N)c(C(=O)NCC3CCCO3)cc3c(=O)n4cccc(C)c4nc32)cc1OC` (centres undefined) it is 0.0539%; for `C/C(=N/OC(=O)c1c(-c2c(F)cccc2Cl)noc1C)c1cnccn1` it is -0.76%.
The same measure for `Cc1nc2ccccc2c(=O)n1-c1ccc(F)c(NC(=O)c2cccs2)c1`: 7.77%; for `COC(=O)c1cc2c(ccn2C)n1C`: 21.8% (active).
With `COc1cccc(COC(=O)C2CCN(S(=O)(=O)c3ccc(Cl)cc3)CC2)c1OC`, the inhibition is 3.92%.
On to `Cc1ccc(C)c(OCCC(=O)OCC(=O)c2ccc3c(c2)NC(=O)CO3)c1`, for which the inhibition is 0.406%.
On to `Nc1c(C(=O)Nc2ccc3c(c2)OCCO3)nnn1Cc1ccccc1`, for which the inhibition was -8.94%.
In the case of `CC(C)CN(C(=O)COC(=O)c1ccc(Cl)c(N)c1)c1c(N)n(Cc2ccccc2)c(=O)[nH]c1=O`, the inhibition is 3.15%.
On to `CCn1c2ccccc2c2cc(NC(=O)COC(=O)c3ccccc3Br)ccc21`, for which the inhibition was -2.01%.
Regarding `CCOC(=O)c1cc2ccccc2n1CC(=O)c1ccccc1`, the inhibition was -1.27%.
With `COc1ccc(Cl)cc1NC(=O)CN(C)C(=O)c1cc2ccccc2cc1OC`, the inhibition is 1.71%.
With `N#C/C(=C/c1ccc(N2CCCCC2)o1)C(=O)NCCc1c[nH]c2ccccc12`, the inhibition is 36.8% (active).
Turning to `CCC(=O)Nc1c(S(=O)(=O)c2ccccc2)c2nc3ccccc3nc2n1Cc1ccccc1`, the inhibition is 22.2% (active).
For `CCN1CCN(C(=O)N(Cc2ccc(Cl)cc2)S(=O)(=O)c2ccc(C)cc2)CC1`, the inhibition was 9.84%.
On to `Cc1cccn2c(=O)c(/C=C(\C#N)S(=O)(=O)c3ccc(Cl)cc3)c(N3CCC(C(N)=O)CC3)nc12`, for which the inhibition was 16.6% (active).

The term inhibition denotes the drop in the measured response relative to a control, in per cent.
